In PubChem BioAssay (NCI):
Compounds without any hit were thinned out: in the full panel of roughly 83,000, 20% have a hit.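 Activity criterion: percent growth below 10, measured after cells in 96-well plates were exposed to a single compound concentration for 48 hours.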 Activity calls are given as the source filed them.

Assays:
Assay in all cases: NCI-60 one-dose screen, 48 h (100 = growth as untreated, 0 = no growth, -100 = all killed)
NCI-H23 lung = conditions: 10 µM unless noted
NCI-H226 lung = conditions: 10 µM unless noted
NCI-H322M lung = conditions: 10 µM unless noted
HOP-62 NSCLC = conditions: 10 µM unless noted
HOP-92 NSCLC = conditions: 10 µM unless noted
NCI-H522 lung = conditions: 10 µM unless noted
A549/ATCC NSCLC = conditions: 10 µM unless noted
786-0 renal = conditions: 10 µM unless noted
COLO 205 colon = conditions: 10 µM unless noted
DU-145 prostate = conditions: 10 µM unless noted
K-562 leukemia = conditions: 10 µM unless noted
MALME-3M melanoma = conditions: 10 µM unless noted
MDA-MB-231 breast = conditions: 10 µM unless noted
RXF 393 renal = conditions: 10 µM unless noted
SF-268 CNS = conditions: 10 µM unless noted
SF-295 CNS = conditions: 10 µM unless noted
SF-539 CNS = conditions: 10 µM unless noted
UACC-257 melanoma = conditions: 10 µM
M14 melanoma = conditions: 10 µM unless noted

Measured: growth

COc1ccc(-c2nn(-c3ccccc3)cc2/C=C/C(=O)c2ccc(NC(=O)CCCCCCC(=O)NO)cc2)cc1
inactive: NCI-H23 lung 113% | NCI-H226 lung 112% | NCI-H322M lung 96.3% | HOP-62 NSCLC 107% | HOP-92 NSCLC 125% | NCI-H522 lung 92.4% | A549/ATCC NSCLC 96% | 786-0 renal 69.8% | COLO 205 colon 115% | DU-145 prostate 97.6% | K-562 leukemia 84.6% | MALME-3M melanoma 137% | MDA-MB-231 breast 99% | RXF 393 renal 63.8% | SF-268 CNS 108% | SF-295 CNS 119% | SF-539 CNS 105% | UACC-257 melanoma 114%

N/C(=N\c1nc2ccc([N+](=O)[O-])cc2s1)C(Cl)(Cl)Cl
active: DU-145 prostate 1.66%
inactive: NCI-H23 lung 91.3% | NCI-H226 lung 85.2% | NCI-H322M lung 10.5% | HOP-62 NSCLC 41.9% | HOP-92 NSCLC 36.2% | NCI-H522 lung 85.3% | A549/ATCC NSCLC 26.5% | 786-0 renal 80.5% | COLO 205 colon 32% | K-562 leukemia 81.2% | MALME-3M melanoma 77.4% | MDA-MB-231 breast 63.1% | RXF 393 renal 44.3% | SF-268 CNS 71.3% | SF-295 CNS 19.6% | SF-539 CNS 63.5% | UACC-257 melanoma 85.1% | M14 melanoma 85.5%

C=C1C(=O)O[C@@H]2C[C@@H](C)CCC(=O)[C@](C)(OC(C)=O)C[C@H](OC(=O)/C(C)=C\C)[C@@H]12
inactive: NCI-H23 lung 70.6% | NCI-H226 lung 104% | NCI-H322M lung 102% | HOP-62 NSCLC 105% | HOP-92 NSCLC 80% | NCI-H522 lung 11.8% | A549/ATCC NSCLC 87.7% | 786-0 renal 90.8% | COLO 205 colon 28.6% | DU-145 prostate 37.2% | MALME-3M melanoma 85.5% | MDA-MB-231 breast 50.4% | RXF 393 renal 51.3% | SF-268 CNS 96.1% | SF-295 CNS 97.5% | SF-539 CNS 72.3% | UACC-257 melanoma 73.4%

O=C1c2c(O)cc(O)cc2O[C@@H](c2ccc(O)cc2)[C@@H]1c1c(O)cc(O)c2c(=O)cc(-c3ccc(O)c(O)c3)oc12
inactive: NCI-H23 lung 92% | NCI-H226 lung 76.6% | NCI-H322M lung 97% | HOP-62 NSCLC 96.3% | HOP-92 NSCLC 104% | NCI-H522 lung 97.4% | 786-0 renal 100% | COLO 205 colon 114% | DU-145 prostate 106% | K-562 leukemia 111% | MALME-3M melanoma 90.7% | MDA-MB-231 breast 111% | RXF 393 renal 112% | SF-268 CNS 101% | SF-295 CNS 108% | SF-539 CNS 95.8% | UACC-257 melanoma 108% | M14 melanoma 94.8%

Cn1ccnc1C(=O)/C=C/c1ccc(C(=O)Nc2ccc(NC(=O)CCNC(=O)c3csc(Br)n3)cc2)cc1
inactive: NCI-H23 lung 43.5% | NCI-H226 lung 84.5% | NCI-H322M lung 66.2% | HOP-62 NSCLC 62.6% | HOP-92 NSCLC 103% | NCI-H522 lung 29% | A549/ATCC NSCLC 64.5% | 786-0 renal 66.3% | COLO 205 colon 85.7% | DU-145 prostate 11.9% | K-562 leukemia 16% | MALME-3M melanoma 102% | MDA-MB-231 breast 72.9% | RXF 393 renal 68.2% | SF-268 CNS 62.2% | SF-295 CNS 81.3% | UACC-257 melanoma 88.6%
active: SF-539 CNS 7.51%

CCNC(=O)Oc1ccc(/C(=C(/C)c2ccc(Cl)cc2)c2ccc(OCCN3CCCC3)cc2)cc1
inactive: NCI-H23 lung 87.5% | NCI-H226 lung 95.8% | NCI-H322M lung 93.3% | HOP-62 NSCLC 97% | HOP-92 NSCLC 83.2% | NCI-H522 lung 96.8% | A549/ATCC NSCLC 73% | 786-0 renal 71.4% | COLO 205 colon 88.8% | DU-145 prostate 102% | K-562 leukemia 13.5% | MALME-3M melanoma 63.6% | MDA-MB-231 breast 88.5% | RXF 393 renal 66.9% | SF-268 CNS 90.5% | SF-295 CNS 96.8% | SF-539 CNS 76.4% | UACC-257 melanoma 81.1% | M14 melanoma 68%

CN1CCN(Cc2ccc(NC(=O)c3cncc(C#Cc4[nH]nc5ncncc45)c3)cc2C(F)(F)F)CC1
inactive: NCI-H23 lung 57.1% | NCI-H226 lung 55% | NCI-H322M lung 75.1% | HOP-62 NSCLC 65.7% | NCI-H522 lung 66.2% | A549/ATCC NSCLC 84.3% | 786-0 renal 86.3% | COLO 205 colon 16.5% | DU-145 prostate 56.6% | K-562 leukemia 12.4% | MDA-MB-231 breast 22.9% | RXF 393 renal 43.4% | SF-268 CNS 73.7% | SF-295 CNS 97% | SF-539 CNS 43.4% | UACC-257 melanoma 86.1% | M14 melanoma 15%
active: HOP-92 NSCLC -16% | MALME-3M melanoma -5.86%

Cc1cc(=O)n2nc(-c3cn(C)c4ccc(Cl)cc34)sc2n1
inactive: NCI-H23 lung 92.1% | NCI-H226 lung 67.3% | NCI-H322M lung 97.2% | HOP-62 NSCLC 85.7% | HOP-92 NSCLC 80.1% | NCI-H522 lung 89.2% | A549/ATCC NSCLC 96.7% | 786-0 renal 102% | COLO 205 colon 93.7% | DU-145 prostate 90.1% | K-562 leukemia 99.2% | MALME-3M melanoma 93% | MDA-MB-231 breast 82.3% | RXF 393 renal 59.5% | SF-268 CNS 87% | SF-295 CNS 105% | SF-539 CNS 83% | UACC-257 melanoma 97% | M14 melanoma 92%

COc1cc(/C=N/n2cnc3oc(-c4ccccc4)cc3c2=N)cc(CN2CCCC2)c1O
inactive: NCI-H23 lung 103% | NCI-H226 lung 90.5% | NCI-H322M lung 96.7% | HOP-62 NSCLC 85.5% | HOP-92 NSCLC 77.9% | NCI-H522 lung 96.4% | COLO 205 colon 11.8% | RXF 393 renal 15.7% | SF-268 CNS 88.6% | SF-295 CNS 90.5% | SF-539 CNS 93.5% | UACC-257 melanoma 109% | M14 melanoma 14.1%
active: 786-0 renal -81% | DU-145 prostate 7.65% | K-562 leukemia 0.0184% | MALME-3M melanoma -45% | MDA-MB-231 breast -70%

COc1cc([C@H]2OC[C@H]3[C@@H]2CO[C@@H]3c2ccc(O)c(OC)c2)ccc1O
inactive: NCI-H23 lung 86.3% | NCI-H226 lung 86% | NCI-H322M lung 91.7% | HOP-62 NSCLC 81.2% | HOP-92 NSCLC 91.8% | NCI-H522 lung 75.8% | A549/ATCC NSCLC 95.1% | 786-0 renal 101% | COLO 205 colon 86.9% | DU-145 prostate 94.8% | K-562 leukemia 99.4% | MALME-3M melanoma 106% | MDA-MB-231 breast 65.2% | RXF 393 renal 76.2% | SF-268 CNS 91.1% | SF-295 CNS 108% | SF-539 CNS 91.1% | UACC-257 melanoma 113% | M14 melanoma 102%
